# Test results from PubChem BioAssay.
# Calls of active or inactive are those of the source. Unless noted, no rule for the calls is given here.
# Tests used:
# [1] = anti-His antibody binders, primary screen, artefact control for SMM control protein annotation, biochemical, small-molecule microarray, 635 nm fluorescence (AID 1128); details: anti-His Alexa647 antibody binding, higher = more signal;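 also: score merges feature fluorescence with signal-to-noise for each printed compound spot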
# [2] = system: Human papillomavirus type 1a E7 protein (residues 1-88); experiment: HPV1a E7 small-molecule binders, primary screen, biochemical, small-molecule microarray, residues 1-88, 635 nm (AID 1129); details: small-molecule microarray binding, fluorescence 635 nm; higher = more signal
# [3] = molecular target: Focal adhesion kinase 1 (Homo sapiens) (UniProt Q05397); experiment: small-molecule microarray binders of FAK, primary screen, biochemical, 635/667 nm fluorescence, BSA, DTT (AID 1130); details: PTK2 binding, 635 nm fluorescence, higher = more signal;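 also: composite of spot emission at 667 nm and signal to noise over triplicate slides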
# [4] = system: Fibrinogen (Alexa647-labelled); experiment: fibrinogen binders on compound microarrays, profiling panel, artefact control for SMM control-protein annotation, biochemical, small-molecule microarray, 635/667 nm fluorescence (AID 1131); details: fibrinogen-A647 binding fluorescence, higher = more signal;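 also: z-score merges 667 nm fluorescence with per-spot signal-to-noise over triplicate slides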
# [5] = molecular target: Follistatin (Homo sapiens) (UniProt P19883); experiment: follistatin binders on small-molecule microarrays, primary screen, biochemical, small-molecule microarray, 635/667 nm fluorescence (AID 1132); details: FST binding, 635 nm fluorescence, higher = more signal
# [6] = molecular target: Fibroblast growth factor 2 (Homo sapiens) (UniProt P09038); experiment: FGF2 binders on small-molecule microarrays, primary screen, biochemical, small-molecule microarray, 635/667 nm fluorescence (AID 1133); details: small-molecule microarray binding, FGF2, fluorescence 635/667; higher = more signal
# [7] = mitochondrial membrane potential change in A549 cells, profiling panel, cell-based, JC-1 fluorescence, basal, 24 h, 100 nL (AID 1138); details: higher = more signal;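 also: A549 lung adenocarcinoma cells under basal conditions with no added stimulus; test concentration not given here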
# Lefty1 = Lefty1 binders on small-molecule microarrays, primary screen, biochemical, small-molecule microarray, 635/667 nm fluorescence (AID 1139); details: small-molecule microarray binding, fluorescence 635/667; higher = more signal
# [8] = system: wheat germ agglutinin (Triticum aestivum), Alexa647-labelled; experiment: wheat germ agglutinin binders on compound microarrays, profiling panel, artefact control for SMM control-protein annotation, biochemical, small-molecule microarray, 635/667 nm fluorescence (AID 1140); details: WGA-A647 binding, 635 nm fluorescence, higher = more signal;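 also: score merges 667 nm feature emission with signal to noise over triplicate slides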
# [9] = molecular target: Luciferin 4-monooxygenase (Photinus pyralis) (UniProt P08659); experiment: firefly luciferase enzyme inhibitors, primary screen, biochemical, luminescence, purified enzyme, 2006 set (AID 1141); details: SteadyGlo luminescence, 30 min, higher = more signal, called active from +8 up or from −8 down;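 also: cell-free assay with purified firefly luciferase at 100 ng per well in PBS; test concentration not given here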
# [10] = system: Wnt5a (protein binding on small-molecule microarray); experiment: Wnt5a binders on small-molecule microarray, primary screen, biophysical, 635/667 nm fluorescence (AID 1142); details: 635 nm fluorescence, higher = more signal;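 also: fluorescence read at 667 nm with signal to noise per printed feature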
# [11] = cell viability in Huh7 cells, primary screen, cytotoxicity control for HCV replication inhibitor project, CellTiter-Glo luminescence, basal, 48 h (AID 1143); details: Huh7 HCV replicon, higher = more signal, called active from +8 up or from −8 down;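 also: Huh7 hepatoma cells carrying a hepatitis C replication reporter with no stimulus; test concentration not given here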
# [12] = P. aeruginosa biofilm formation inhibitors, primary screen, PAO1 strain, BacTiter-Glo luminescence, LB-PBS (AID 1144); details: 12 h, higher = more signal
# [13] = CREB reporter modulators without forskolin, primary screen, cell-based, PC12, CRE-LacZ reporter, unstimulated (AID 1145); details: no forskolin, luminescence, 4.5 h, higher = more signal, called active from +8 up or from −8 down
# [14] = CREB reporter modulators under forskolin, primary screen, cell-based, PC12, CRE-LacZ reporter, forskolin-stimulated (AID 1146); details: luminescence, 4.5 h, higher = more signal, called active from +8 up or from −8 down;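 also: PC12 cells with 6xCRE LacZ reporter stimulated by forskolin 10 µM; beta-galactosidase reporter signal reflecting CREB driven transcription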
# [15] = molecular target: Streptavidin (Streptomyces avidinii) (UniProt P22629); experiment: streptavidin binders on small-molecule microarray, primary screen, artefact control for SMM compound annotation, biophysical, 635/667 nm fluorescence (AID 1147); details: streptavidin binding, higher = more signal;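 also: signal reflects streptavidin binding to arrayed compounds as a control protein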
# [16] = small-molecule binders of probe aInhba, primary screen, biochemical, small-molecule microarray, 635/667 nm fluorescence (AID 1148); details: higher = more signal;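 also: score merges 667nm spot fluorescence with signal-to-noise for antibody binding to printed compounds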
# Torsin-1A (Homo sapiens) [17] = molecular target: Torsin-1A (Homo sapiens) (UniProt O14656); experiment: torsin A binders from cell lysate, primary screen, small-molecule microarray, wild-type, 635/667 nm (AID 1149); details: COS7 hTOR1A-WT lysate, 635 nm fluorescence, higher = more signal
# Torsin-1A (Homo sapiens) [18] = molecular target: Torsin-1A (Homo sapiens) (UniProt O14656); experiment: small-molecule binders of mutant TOR1A in lysate, primary screen, cell lysate, small-molecule microarray, COS7 lysate, 635/667 nm fluorescence (AID 1150); details: COS7 hTOR1A mutant lysate, 635 nm fluorescence, higher = more signal;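 also: score pools 667 nm emission and signal to noise measuring lysate protein binding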
# [19] = system: Sonic hedgehog protein (Shh); experiment: small-molecule binders of Shh protein, primary screen, biochemical, small-molecule microarray, 635/667 nm fluorescence (AID 1151); details: small-molecule microarray binding, 635 nm fluorescence; higher = more signal;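 also: Shh protein binding to compounds spotted on small-molecule microarray slides; score combines spot fluorescence intensity with signal-to-noise across triplicate slides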
# Chain of Focal adhesion kinase 1 (Homo sapiens) (Q05397 whole entry, looked up): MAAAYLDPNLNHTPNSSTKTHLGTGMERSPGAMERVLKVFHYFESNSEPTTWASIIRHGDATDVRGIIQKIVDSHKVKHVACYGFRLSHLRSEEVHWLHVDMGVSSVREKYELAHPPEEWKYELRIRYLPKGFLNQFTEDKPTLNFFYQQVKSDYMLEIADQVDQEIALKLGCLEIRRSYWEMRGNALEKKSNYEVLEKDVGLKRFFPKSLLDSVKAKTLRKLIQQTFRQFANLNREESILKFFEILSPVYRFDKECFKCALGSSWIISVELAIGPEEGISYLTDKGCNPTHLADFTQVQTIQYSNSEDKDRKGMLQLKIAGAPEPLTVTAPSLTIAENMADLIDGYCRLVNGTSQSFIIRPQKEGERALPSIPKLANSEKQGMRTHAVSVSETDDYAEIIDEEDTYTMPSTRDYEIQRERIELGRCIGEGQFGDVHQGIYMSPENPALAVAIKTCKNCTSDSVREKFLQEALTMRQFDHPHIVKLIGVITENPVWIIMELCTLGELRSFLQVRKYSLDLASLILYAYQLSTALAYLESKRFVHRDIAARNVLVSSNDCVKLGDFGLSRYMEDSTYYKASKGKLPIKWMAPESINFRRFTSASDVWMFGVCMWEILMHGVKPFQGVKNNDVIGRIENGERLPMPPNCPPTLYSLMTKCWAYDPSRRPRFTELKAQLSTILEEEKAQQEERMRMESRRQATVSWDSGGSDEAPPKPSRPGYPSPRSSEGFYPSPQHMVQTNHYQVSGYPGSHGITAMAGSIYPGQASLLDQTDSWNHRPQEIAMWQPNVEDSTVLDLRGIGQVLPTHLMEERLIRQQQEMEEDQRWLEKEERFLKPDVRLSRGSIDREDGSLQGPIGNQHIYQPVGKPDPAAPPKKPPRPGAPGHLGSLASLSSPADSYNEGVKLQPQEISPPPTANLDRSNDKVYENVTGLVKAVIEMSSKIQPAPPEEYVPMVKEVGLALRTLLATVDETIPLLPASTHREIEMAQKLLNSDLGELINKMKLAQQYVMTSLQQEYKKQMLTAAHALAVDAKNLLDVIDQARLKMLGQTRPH
# Chain of Streptavidin (Streptomyces avidinii) (P22629 whole entry, looked up): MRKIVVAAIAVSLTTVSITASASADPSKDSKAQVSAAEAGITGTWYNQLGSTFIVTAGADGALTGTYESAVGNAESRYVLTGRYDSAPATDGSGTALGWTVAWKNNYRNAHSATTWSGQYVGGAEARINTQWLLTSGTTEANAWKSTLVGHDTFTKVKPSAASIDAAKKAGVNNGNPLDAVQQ
# Chain of Fibroblast growth factor 2 (Homo sapiens) (P09038 whole entry, looked up): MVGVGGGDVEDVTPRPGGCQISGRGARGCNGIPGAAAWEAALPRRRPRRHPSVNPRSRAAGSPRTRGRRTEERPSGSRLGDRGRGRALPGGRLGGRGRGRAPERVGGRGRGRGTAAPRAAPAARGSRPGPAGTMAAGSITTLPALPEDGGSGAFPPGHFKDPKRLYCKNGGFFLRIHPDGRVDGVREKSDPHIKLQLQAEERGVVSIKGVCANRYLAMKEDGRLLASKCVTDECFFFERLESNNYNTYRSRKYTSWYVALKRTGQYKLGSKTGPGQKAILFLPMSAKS
# Chain of Luciferin 4-monooxygenase (Photinus pyralis) (P08659 whole entry, looked up): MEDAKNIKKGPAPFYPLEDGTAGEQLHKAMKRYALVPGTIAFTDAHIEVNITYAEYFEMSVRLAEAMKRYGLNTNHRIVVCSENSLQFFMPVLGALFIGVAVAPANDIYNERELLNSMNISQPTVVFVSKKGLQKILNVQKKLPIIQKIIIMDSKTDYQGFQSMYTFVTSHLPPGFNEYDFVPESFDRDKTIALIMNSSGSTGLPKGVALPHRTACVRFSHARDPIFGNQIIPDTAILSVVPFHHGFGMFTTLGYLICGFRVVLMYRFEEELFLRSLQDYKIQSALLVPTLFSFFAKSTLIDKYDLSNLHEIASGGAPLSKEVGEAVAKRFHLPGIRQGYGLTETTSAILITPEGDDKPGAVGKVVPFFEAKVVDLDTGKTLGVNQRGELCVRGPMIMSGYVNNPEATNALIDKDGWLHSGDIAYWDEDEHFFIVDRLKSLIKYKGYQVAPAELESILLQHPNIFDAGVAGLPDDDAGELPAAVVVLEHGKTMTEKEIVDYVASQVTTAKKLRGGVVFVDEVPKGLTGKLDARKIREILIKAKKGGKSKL
# Chain of Follistatin (Homo sapiens) (P19883 whole entry, looked up): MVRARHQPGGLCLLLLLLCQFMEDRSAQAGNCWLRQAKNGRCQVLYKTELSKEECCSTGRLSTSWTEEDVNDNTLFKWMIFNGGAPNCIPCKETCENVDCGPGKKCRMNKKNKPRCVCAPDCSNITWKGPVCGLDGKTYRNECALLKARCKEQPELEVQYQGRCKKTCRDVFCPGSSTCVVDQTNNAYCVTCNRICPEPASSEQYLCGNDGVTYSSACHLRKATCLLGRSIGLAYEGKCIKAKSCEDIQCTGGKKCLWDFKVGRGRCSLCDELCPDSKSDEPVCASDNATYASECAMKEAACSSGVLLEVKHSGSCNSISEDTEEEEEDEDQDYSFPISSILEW
# Chain of Torsin-1A (Homo sapiens) (O14656 whole entry, looked up): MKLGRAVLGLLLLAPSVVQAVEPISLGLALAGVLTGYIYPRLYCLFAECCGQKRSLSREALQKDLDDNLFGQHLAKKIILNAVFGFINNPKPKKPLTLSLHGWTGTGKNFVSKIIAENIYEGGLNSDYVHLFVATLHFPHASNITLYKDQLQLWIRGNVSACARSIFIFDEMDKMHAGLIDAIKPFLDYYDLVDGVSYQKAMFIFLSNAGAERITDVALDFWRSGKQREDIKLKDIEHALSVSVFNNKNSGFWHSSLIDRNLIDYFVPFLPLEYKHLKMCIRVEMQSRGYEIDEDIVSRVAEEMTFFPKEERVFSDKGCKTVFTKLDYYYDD
SMILES,composite z-score [1],composite z-score [2],composite z-score [3],composite z-score [4],composite z-score [5],composite z-score [6],z-score [7],composite z-score (Lefty1),composite z-score [8],z-score [9],composite z-score [10],z-score [11],z-score [12],z-score [13],z-score [14],composite z-score [15],composite z-score [16],composite z-score (Torsin-1A (Homo sapiens) [17]),composite z-score (Torsin-1A (Homo sapiens) [18]),composite z-score [19]
COc1ccc([Si](C)(C)[C@@H]2[C@@H](CCn3cc([C@H](O)c4ccccc4)nn3)O[C@]3(C(=O)N(c4ccccc4)c4ccccc43)[C@H]2C)cc1,-0.684,0.386,0.474,-0.308,0.586,0.184,0.00801,0.424,-0.348,0.389 (inactive),-0.0872,-6.24 (inactive),0.506 (inactive),1.6 (inactive),-0.897 (inactive),-0.238,-0.22,0.511,0.283,0.618
CCOC(=O)C1=CC[C@@H](c2ccccc2)N(S(=O)(=O)c2ccc(C)cc2)[C@H]1C=Cc1ccccc1,0.906,0.943,0.289,-0.181,-0.28,-0.463,2.17,-0.584,0.152,1.45 (inactive),-0.109,-2.35 (inactive),0.17 (inactive),-0.0696 (inactive),0.521 (inactive),0.261,0.0713,0.0331,-0.0749,-0.723
COC(=O)[C@@]1(Cc2ccc(F)cc2)[C@H]2c3cc(C(=O)N4CCCC4)n(C)c3C[C@H]2CN1C(=O)c1ccccc1,2.46,1.23,0.746,0.422,0.253,-0.325,0.312,-0.983,0.0993,0.745 (inactive),0.926,-1.4 (inactive),-0.666 (inactive),0.58 (inactive),0.736 (inactive),1.18,0.757,0.492,1.34,-0.928
C[C@@H]1ON(c2ccc(I)cc2)[C@H](c2ccc(OC(=O)OC(C)(C)C)cc2)[C@H]1C(=O)N1C(=O)OC[C@H]1Cc1ccccc1,0.955,1.13,-0.0457,0.966,0.61,0.255,0.386,0.445,0.348,-0.695 (inactive),0.0472,-1.32 (inactive),-0.829 (inactive),-0.415 (inactive),-0.642 (inactive),0.573,-0.0468,0.0475,0.624,0.639
CN(C)CCCC[C@@H]1NC(=O)[C@@H]2C[C@H](C(=O)O)[C@H](c3cccc(OCCO)c3)N2C1=O,1.22,-0.544,-0.335,0.438,0.072,1.17,0.0092,-0.528,-0.138,-0.836 (inactive),0.471,-0.37 (inactive),-0.965 (inactive),1.11 (inactive),0.664 (inactive),-0.634,-0.258,-0.0975,-0.0752,0.212
CC(=O)n1cc(C(O)C2C=CC3C(=O)N(c4ccccc4)C(=O)C3N2Nc2ccc(C(C)C)cc2)c2ccccc21 (stereo not given),0.701,1.2,1.03,1.02,1,0.672,0.662,0.304,0.743,0.22 (inactive),0.076,-0.609 (inactive),-0.827 (inactive),0.24 (inactive),-0.247 (inactive),1.88,0.161,-0.285,0.617,-0.69
C=CC[C@H](OC(=O)Nc1ccc(SC)cc1)c1ccc(OCCO)cc1,0.299,-0.444,-0.452,-1.96,0.734,0.144,0.08,0.34,0.61,-1.93 (inactive),-0.348,-2.69 (inactive),-0.982 (inactive),8.61 (active),0.938 (inactive),-0.707,-0.112,0.25,0.154,1.68
COC(=O)C1=CC(CCCO)=CC(c2ccc(CN3CCCC3)cc2)N(Cc2cc3c(cc2Br)OCO3)C=C1C(=O)OC (stereo not given),0.676,1.22,0.473,1.02,1.2,0.918,0.0526,0.514,1,0.197 (inactive),0.804,-0.0928 (inactive),-0.44 (inactive),0.0118 (inactive),-0.602 (inactive),1.98,0.36,0.0851,2.59,-0.249
O=c1cccc(-c2ccco2)o1,0.645,0.471,0.082,0.476,1.3,0.879,-0.262,1.02,0.138,0.405 (inactive),0.302,-0.768 (inactive),0.329 (inactive),-0.518 (inactive),0.57 (inactive),0.721,0.0091,0.444,0.066,2.07
COCC1=C2[C@@H](CCc3ccccc3)OB(O)C[C@@H]2[C@@H]2C(=O)N(C)C(=O)[C@@H]2C1,0.0751,0.003,0.164,0.353,0.309,0.833,-0.0837,0.0961,-0.098,-0.171 (inactive),-0.16,0.0876 (inactive),0.0987 (inactive),-0.871 (inactive),1.08 (inactive),0.0675,-0.113,0.607,-0.0933,0.588
